For part of these data: Entries with a potency or affinity are not part of this list. The source made the active and inactive calls.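 The calls were made as follows, unless noted: active = primary screen activator hit with a dose response curve and TRPC4 channel activation at any tested dose; inactive = no activation, no dose response, or not a primary hit.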
Legend:
[1] = tested on: TRPC4 beta (transient receptor potential cation channel C4), mouse; assay: activators of mouse TRPC4 channel, confirmation, cell-based, Fluo4 calcium, HEK293 TRPC4beta/mu-opioid, duplicates, 10 µM (AID 2426;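 active = fluorescence ratio normalized to control raised more than 50% in primary screen plus both repeat runs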); settings: Fluo4 calcium fluorescence, at 10 µM; stronger effect = higher value
[2] = tested on: transient receptor potential cation channel C4 beta (TRPC4), mouse; assay: activators of mouse TRPC4 channel, confirmation, cell-based, second round, Fluo4, HEK293 TRPC4beta/mu-opioid, 1 µM (AID 2461;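 active = primary screen active and over 50% activation in each of two duplicate runs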); settings: Fluo4 calcium fluorescence, at 1 µM; stronger effect = higher value
[3] = tested on: TRPC4 (transient receptor potential cation channel C4 beta), mouse; assay: positive allosteric modulators of mouse TRPC4, confirmation, cell-based, second round, Fluo-4, HEK293 TRPC4beta/mu-opioid, 1 µM (AID 2554;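 active = primary screen hit whose fluorescence ratio, in both repeats, exceeds the weak agonist control mean by 3 SD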); settings: DAMGO EC20, Fluo-4 calcium flux, at 1 µM; stronger effect = higher value
[4] = tested on: TRPC4 beta (transient receptor potential cation channel C4), mouse; assay: positive allosteric modulators of mouse TRPC4, confirmation, cell-based, Fluo-4, HEK293 TRPC4beta/mu-opioid (AID 2555;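 active = primary screen hit whose calcium fluorescence ratio, in both repeats, exceeds the weak agonist control mean by 3 SD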); settings: DAMGO EC20, Fluo-4 calcium flux, at 10 µM; stronger effect = higher value
[5] = molecular target: Short transient receptor potential channel 4 (Mus musculus) (UniProt Q9QUQ5); assay: inhibitors of mouse TRPC4 channel, confirmation, cell-based, Fluo4, HEK293 TRPC4beta/mu-opioid (AID 2636;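 active = calcium signal cut by more than 3 SD below the full-agonist control yet still positive, in both repeats and the earlier primary screen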); settings: DAMGO, Fluo4 calcium flux, at 10 µM; stronger effect = higher value
Short transient receptor potential channel 4 (Mus musculus), sequence (Q9QUQ5 whole entry, looked up): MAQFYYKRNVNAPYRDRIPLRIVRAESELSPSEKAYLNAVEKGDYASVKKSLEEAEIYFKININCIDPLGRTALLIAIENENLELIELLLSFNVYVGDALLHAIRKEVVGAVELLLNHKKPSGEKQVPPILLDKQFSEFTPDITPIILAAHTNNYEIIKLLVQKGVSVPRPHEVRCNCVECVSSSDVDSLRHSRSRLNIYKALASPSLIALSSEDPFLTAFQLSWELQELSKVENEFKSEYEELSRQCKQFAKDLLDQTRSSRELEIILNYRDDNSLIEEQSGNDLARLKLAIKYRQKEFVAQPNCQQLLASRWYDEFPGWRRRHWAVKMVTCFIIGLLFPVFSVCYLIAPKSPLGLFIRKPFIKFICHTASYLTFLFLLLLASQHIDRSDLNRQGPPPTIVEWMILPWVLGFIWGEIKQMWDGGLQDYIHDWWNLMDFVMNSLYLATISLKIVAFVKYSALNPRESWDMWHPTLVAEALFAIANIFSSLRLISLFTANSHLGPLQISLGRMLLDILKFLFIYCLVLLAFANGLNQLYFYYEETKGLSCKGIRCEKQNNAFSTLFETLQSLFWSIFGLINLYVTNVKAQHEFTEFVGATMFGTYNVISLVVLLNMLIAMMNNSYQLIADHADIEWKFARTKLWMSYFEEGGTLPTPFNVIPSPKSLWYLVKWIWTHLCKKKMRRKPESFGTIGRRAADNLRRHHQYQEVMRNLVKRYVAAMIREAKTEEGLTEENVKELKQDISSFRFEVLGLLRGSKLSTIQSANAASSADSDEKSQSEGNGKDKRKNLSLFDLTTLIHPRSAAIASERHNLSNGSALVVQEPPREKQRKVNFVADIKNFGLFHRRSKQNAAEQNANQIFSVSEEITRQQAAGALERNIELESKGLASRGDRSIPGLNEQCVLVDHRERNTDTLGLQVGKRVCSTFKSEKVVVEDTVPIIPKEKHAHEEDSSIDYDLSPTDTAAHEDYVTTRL

[6] = molecular target: Short transient receptor potential channel 4 (Mus musculus) (UniProt Q9QUQ5); assay: inhibitors of mouse TRPC4 channel, confirmation, cell-based, second round, Fluo4, HEK293 TRPC4beta/mu-opioid, 1 µM (AID 2637;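 active = calcium signal ratio cut to more than 3 SD under the fully stimulated control mean yet still positive, in both repeats and the primary screen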;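 as to inhibition: percent of integrated ratio relative to wells lacking test compound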); settings: Fluo4 calcium flux, DAMGO, at 1 µM; stronger effect = higher value
[7] = molecular target: Short transient receptor potential channel 4 (Mus musculus) (UniProt Q9QUQ5); assay: mouse TRPC4 channel activators, dose response, cell-based, HEK293 TRPC4/mu-opioid, Fluo-4 calcium (AID 434937)
[8] = molecular target: Short transient receptor potential channel 4 (Mus musculus) (UniProt Q9QUQ5); assay: TRPC4 positive allosteric modulators, dose response, cell-based, HEK293 TRPC4/mu-opioid, Fluo-4 calcium, EC20 DAMGO (AID 434941;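 active = earlier screen potentiator hit that boosts the TRPC4 ion channel at some dose, with a dose response; inactive = no potentiation, no dose response, or not a prior hit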;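 also: calcium entry triggered by an EC20 dose of DAMGO at the co-expressed mu-opioid receptor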)
[9] = molecular target: Short transient receptor potential channel 6 (Mus musculus) (UniProt Q61143); assay: inhibition of mouse TRPC6 channel, confirmation, selectivity assay for TRPC4 inhibitor project, cell-based, HEK293, membrane potential dye, duplicate (AID 434948;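 active = active in primary screen and both duplicates, each dropping signal beyond three positive-control SD with fluorescence still positive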); settings: HEK293 TRPC6, membrane potential dye fluorescence, at 10 µM, stimulated with maximal-effect acetylcholine; stronger effect = higher value
Short transient receptor potential channel 6 (Mus musculus), sequence (Q61143 whole entry, looked up): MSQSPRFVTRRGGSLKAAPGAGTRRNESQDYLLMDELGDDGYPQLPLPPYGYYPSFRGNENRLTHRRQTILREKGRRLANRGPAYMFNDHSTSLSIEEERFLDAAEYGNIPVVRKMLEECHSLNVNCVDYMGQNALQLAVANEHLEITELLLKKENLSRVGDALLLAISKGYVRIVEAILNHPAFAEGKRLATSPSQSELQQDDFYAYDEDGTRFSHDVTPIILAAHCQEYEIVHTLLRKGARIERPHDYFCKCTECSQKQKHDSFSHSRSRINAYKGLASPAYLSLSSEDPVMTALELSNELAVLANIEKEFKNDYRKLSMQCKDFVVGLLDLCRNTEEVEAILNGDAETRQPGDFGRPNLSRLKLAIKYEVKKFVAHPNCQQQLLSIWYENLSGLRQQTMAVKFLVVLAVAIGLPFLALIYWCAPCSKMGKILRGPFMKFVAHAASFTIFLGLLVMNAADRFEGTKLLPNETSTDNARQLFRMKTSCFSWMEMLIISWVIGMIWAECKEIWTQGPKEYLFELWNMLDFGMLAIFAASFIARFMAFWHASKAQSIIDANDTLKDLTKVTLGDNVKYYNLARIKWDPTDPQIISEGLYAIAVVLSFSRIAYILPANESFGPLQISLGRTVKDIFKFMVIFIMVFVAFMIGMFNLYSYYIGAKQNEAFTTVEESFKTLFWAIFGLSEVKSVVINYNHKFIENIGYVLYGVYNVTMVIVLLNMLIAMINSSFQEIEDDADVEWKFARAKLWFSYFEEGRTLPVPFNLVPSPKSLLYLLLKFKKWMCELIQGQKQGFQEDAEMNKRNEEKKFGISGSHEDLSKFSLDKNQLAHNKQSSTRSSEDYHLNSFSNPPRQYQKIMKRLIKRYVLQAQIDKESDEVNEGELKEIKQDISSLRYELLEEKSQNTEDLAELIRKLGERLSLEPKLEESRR

[10] = molecular target: Short transient receptor potential channel 6 (Mus musculus) (UniProt Q61143); assay: activation of mouse TRPC6 channel, confirmation, selectivity assay for TRPC4 activator project, cell-based, HEK293, membrane potential dye, duplicate (AID 434950;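 active = membrane potential signal rise above negative control mean plus 3 SD in both duplicates, also active in the earlier TRPC4 screen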); settings: HEK293 TRPC6, membrane potential fluorescence, at 10 µM; stronger effect = higher value
[11] = molecular target: Short transient receptor potential channel 6 (Mus musculus) (UniProt Q61143); assay: TRPC6 potentiation by TRPC4 potentiator hits, confirmation, selectivity assay for TRPC4 potentiator project, HEK293 cells, membrane potential dye, duplicate (AID 434952;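 active = compound raising the membrane signal above positive-control mean plus 3 SD in both repeats, and a primary screen hit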); settings: HEK293 TRPC6, membrane potential dye fluorescence, at 10 µM, maximal acetylcholine added after compound; stronger effect = higher value
[12] = molecular target: Short transient receptor potential channel 4 (Mus musculus) (UniProt Q9QUQ5); assay: calcium flux activators in TRPC4/5HT1a cells, counter-screen for TRPC4 activator project, cell-based, second counter screen, HEK293 TRPC4/5HT1a, Fluo-4 (AID 434977;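 active = calcium signal rise above buffer-control mean plus 5 SD in both duplicates, and also a hit in the primary screen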); settings: Fluo-4 calcium flux, at 10 µM; stronger effect = higher value
[13] = calcium flux inhibitors in TRPC4/5HT1a cells, confirmation, counter-screen for TRPC4 inhibitor project, cell-based, second counter screen, HEK293 TRPC4/5HT1a, Fluo-4 (AID 434978;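 active = primary screen active whose calcium signal fell more than 3 SD beyond the full-serotonin control mean in both duplicate plates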;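 as to outcome: serotonin given first at submaximal then at maximal dose after compound preincubation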); settings: Fluo-4 calcium flux, at 10 µM, serotonin added to trigger calcium flux; stronger effect = higher value
[14] = tested on: TRPC4 (mouse), co-expressed with 5HT1a in HEK293; assay: calcium flux potentiators in TRPC4/5HT1a cells, confirmation, counter-screen for TRPC4 potentiator project, cell-based, second counter screen, HEK293 TRPC4/5HT1a, Fluo-4 (AID 434979;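 active = signal rise over 3 SD above mean of control wells given weak agonist, in both repeats and first screen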); settings: Fluo-4 calcium flux, at 10 µM, serotonin added at its EC20 dose; stronger effect = higher value
[15] = calcium flux activation in mu-opioid HEK293 cells, confirmation, counter-screen for TRPC4 activator project, cell-based, HEK293 mu-opioid receptor line (AID 449723;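 active = hit in primary screen, with calcium signal over 5 SD above buffer well mean in both duplicates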;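 also: counter screen cells carry the mu-opioid receptor alone and lack TRPC4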); settings: Fluo-4 calcium fluorescence, at 10 µM; stronger effect = higher value
[16] = calcium flux enhancement in mu-opioid HEK293 cells, confirmation, counter-screen for TRPC4 allosteric potentiator project, cell-based, HEK293 mu-opioid receptor line (AID 449724;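 active = calcium signal rise more than 3 SD above the low-dose agonist control mean, in both duplicate plates and the primary screen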); settings: Fluo-4 calcium flux, at 10 µM, compound added before EC20 DAMGO stimulus; stronger effect = higher value

| Structure (SMILES) | outcome [1] | outcome [2] | outcome [3] | outcome [4] | inhibition [5] | outcome [6] | outcome [7] | outcome [8] | outcome [9] | outcome [10] | outcome [11] | outcome [12] | inhibition [13] | outcome [14] | outcome [15] | outcome [16] | inhibition [6] | outcome [13] | outcome [5] |
| --- | --- | --- | --- | --- | --- | --- | --- | --- | --- | --- | --- | --- | --- | --- | --- | --- | --- | --- | --- |
| Fc1ccc(CN2CCC(Cc3ccccc3)CC2)cc1F | inactive | inactive | inactive | inactive | 89% (active) | inactive | inactive | inactive | inactive | inactive | inactive | inactive | 25.9% (active) | inactive | inactive | inactive | – | – | – |
| Cc1ccc(S(=O)(=O)Nc2cccc(C(=O)NCC(c3ccco3)N3CCCCC3)c2)cc1F (stereo not given) | inactive | inactive | inactive | inactive | 100% (active) | – | inactive | inactive | inactive | inactive | inactive | inactive | – | inactive | inactive | inactive | 39% (active) | inactive | – |
| Brc1ccc(CN2C3=NCCCN3c3ccccc32)cc1 | inactive | inactive | inactive | inactive | 96% (active) | – | inactive | inactive | inactive | inactive | inactive | inactive | 9.36% (active) | inactive | inactive | inactive | 75% (active) | – | – |
| CCOC(=O)C1CCN(C2CCN(C(=O)c3oc4c(C)c(C)ccc4c3C)CC2)CC1 | inactive | inactive | inactive | inactive | 95% (active) | inactive | inactive | inactive | inactive | inactive | inactive | inactive | – | inactive | inactive | inactive | – | inactive | – |
| c1ccc(Nc2n[nH]nc2-c2ccccc2)cc1 | inactive | inactive | inactive | inactive | 96% (active) | – | inactive | inactive | inactive | inactive | inactive | inactive | 17.4% (active) | inactive | inactive | inactive | 60% (active) | – | – |
| N=c1n(CCO)c2ccccc2n1Cc1ccc(Cl)cc1 | inactive | inactive | inactive | inactive | 96% (active) | – | inactive | inactive | inactive | inactive | inactive | inactive | 11.9% (active) | inactive | inactive | inactive | 75% (active) | – | – |
| O=C(Nc1ccccc1N1CCN(C(=O)c2ccc(Cl)cc2)CC1)c1cccc([N+](=O)[O-])c1 | inactive | inactive | inactive | inactive | 81% (active) | – | inactive | inactive | inactive | inactive | inactive | inactive | 36.6% (active) | inactive | inactive | inactive | 52% (active) | – | – |
| C=CCN1CCN(C(c2cccc(OC)c2OC)c2nnnn2CCC(C)C)CC1 (stereo not given) | inactive | inactive | inactive | inactive | 51% (active) | inactive | inactive | inactive | inactive | inactive | inactive | inactive | – | inactive | inactive | inactive | – | inactive | – |
| CCCCCCCCCCCCOC(=O)C[N+](C)(C)C | inactive | inactive | inactive | inactive | – | inactive | inactive | inactive | inactive | inactive | inactive | inactive | 37.5% (active) | inactive | inactive | inactive | – | – | inactive |
| CCCN1CN(Cc2ccco2)c2nc3ccccc3n2C1 | inactive | inactive | inactive | inactive | 96% (active) | – | inactive | inactive | inactive | inactive | inactive | inactive | 25% (active) | inactive | inactive | inactive | 53% (active) | – | – |
| CC1CCCN(CCCN2C(=O)C3C(C(=O)Nc4ccc(Cl)cc4)C4C=CC3(O4)C2C(=O)NC2CCCCC2)C1 (stereo not given) | inactive | inactive | inactive | inactive | 97% (active) | – | inactive | inactive | inactive | inactive | inactive | inactive | 26.1% (active) | inactive | inactive | inactive | 63% (active) | – | – |
| CC1CCCCN1CCCNC(=O)c1nn(C)c2c1CSc1ccccc1-2 (stereo not given) | inactive | inactive | inactive | inactive | 94% (active) | inactive | inactive | inactive | inactive | inactive | inactive | inactive | – | inactive | inactive | inactive | – | inactive | – |
| O=C(NCCCN1CCN(c2cccc(Cl)c2)CC1)C1CCC(=O)N1Cc1ccccc1Cl (stereo not given) | inactive | inactive | inactive | inactive | 90% (active) | – | inactive | inactive | inactive | inactive | inactive | inactive | 35.9% (active) | inactive | inactive | inactive | 52% (active) | – | – |
| CC(C)(C)c1cc2cccnc2n1Cc1ccccc1 | inactive | inactive | inactive | inactive | 95% (active) | – | inactive | inactive | inactive | inactive | inactive | inactive | 15.4% (active) | inactive | inactive | inactive | 70% (active) | – | – |
| CN1CCN(c2ccc(NC(=O)c3ccc(Br)o3)cc2)CC1 | inactive | inactive | inactive | inactive | 91% (active) | – | inactive | inactive | inactive | inactive | inactive | inactive | – | inactive | inactive | inactive | 46% (active) | inactive | – |

Source: PubChem BioAssay
